The source made the active and inactive calls.
Legend:
[1] = E. coli DRC41 culture turbidity changes, primary screen, E. coli filamentation inducer project, strain DRC41, OD650, 48 h (AID 1152);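 further: E. coli MC1000 strain DRC41 lacking acrAB efflux pump and sulA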; conditions: E. coli DRC41 (acrAB sulA), higher = more signal, called active from +8 up or from −8 down
[2] = small-molecule binders of probe aLefty1, primary screen, biochemical, small-molecule microarray, 635/667 nm fluorescence (AID 1153); conditions: higher = more signal;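 further: score merges spot fluorescence with signal-to-noise ratio from the scanned slide images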
[3] = PSAC antagonists in infected red cells, primary screen, cell-based, P. falciparum Indochina, OD700, 1 h (AID 1154); conditions: P. falciparum Indochina infected RBC osmotic lysis, higher = more signal, called active from +8 up or from −8 down
[4] = PSAC antagonists in infected red cells, primary screen, cell-based, P. falciparum Indochina, OD700, 2 h (AID 1155);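 further: lysis reports solute entry through the parasite surface anion channel PSAC; channel blockers reduce lysis of infected cells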; conditions: P. falciparum Indochina infected erythrocytes, osmotic lysis OD700; higher = more signal, called active from +8 up or from −8 down
[5] = osmotic lysis modulators in infected erythrocytes, primary screen, PSAC antagonist project, cell-based, P. falciparum Indochina, OD700, 3 h (AID 1156); conditions: higher = more signal, called active from +8 up or from −8 down
[6] = PSAC antagonists in infected red cells, primary screen, cell-based, P. falciparum Indochina, OD700, 18 h (AID 1157); conditions: P. falciparum Indochina infected erythrocytes, osmotic lysis OD700, 18 h; higher = more signal, called active from +8 up or from −8 down
[7] = modulators of S6 phosphorylation in cells, primary screen, cell-based, A549, cytoblot, luminescence, serum-stimulated (AID 1158); conditions: A549 phospho-S6 cytoblot, 5 h, higher = more signal;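 further: serum-stimulated A549 lung adenocarcinoma cells; signal is phosphorylated S6 detected by cytoblot immunostaining with HRP secondary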
[8] = target: NADPH oxidase 2 (Homo sapiens) (UniProt P04839); assay: NOX2-dependent H2O2 signal modulators, primary screen, NOX inhibitor project, cell-based, HEK293-NOX2, PMA-stimulated, Amplex Red fluorescence (AID 1159); conditions: 45 min, higher = more signal, called active from +8 up or from −8 down; further: test concentration not given here
NADPH oxidase 2 (Homo sapiens), sequence (P04839 whole entry, looked up): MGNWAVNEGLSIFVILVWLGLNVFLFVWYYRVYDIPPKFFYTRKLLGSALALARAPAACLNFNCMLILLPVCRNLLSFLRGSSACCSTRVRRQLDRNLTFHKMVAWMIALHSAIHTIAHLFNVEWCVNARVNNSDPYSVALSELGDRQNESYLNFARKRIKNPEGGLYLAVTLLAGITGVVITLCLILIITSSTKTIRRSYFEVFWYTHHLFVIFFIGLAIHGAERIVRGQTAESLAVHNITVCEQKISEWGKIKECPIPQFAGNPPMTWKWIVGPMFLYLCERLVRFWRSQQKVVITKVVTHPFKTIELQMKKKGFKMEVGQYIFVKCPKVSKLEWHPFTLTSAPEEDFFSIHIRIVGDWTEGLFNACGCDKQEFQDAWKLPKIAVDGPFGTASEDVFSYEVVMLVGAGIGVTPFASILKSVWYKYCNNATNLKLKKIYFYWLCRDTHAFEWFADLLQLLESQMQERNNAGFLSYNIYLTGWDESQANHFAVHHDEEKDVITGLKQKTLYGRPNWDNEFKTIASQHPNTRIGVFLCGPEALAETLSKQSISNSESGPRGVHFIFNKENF

[9] = target: NADPH oxidase 4 (Homo sapiens) (UniProt Q9NPH5); assay: NOX4-dependent H2O2 signal modulators, primary screen, NOX inhibitor project, cell-based, HEK293-NOX4, tetracycline-induced, Amplex Red fluorescence (AID 1160); conditions: 45 min, higher = more signal, called active from +8 up or from −8 down
NADPH oxidase 4 (Homo sapiens), sequence (Q9NPH5 whole entry, looked up): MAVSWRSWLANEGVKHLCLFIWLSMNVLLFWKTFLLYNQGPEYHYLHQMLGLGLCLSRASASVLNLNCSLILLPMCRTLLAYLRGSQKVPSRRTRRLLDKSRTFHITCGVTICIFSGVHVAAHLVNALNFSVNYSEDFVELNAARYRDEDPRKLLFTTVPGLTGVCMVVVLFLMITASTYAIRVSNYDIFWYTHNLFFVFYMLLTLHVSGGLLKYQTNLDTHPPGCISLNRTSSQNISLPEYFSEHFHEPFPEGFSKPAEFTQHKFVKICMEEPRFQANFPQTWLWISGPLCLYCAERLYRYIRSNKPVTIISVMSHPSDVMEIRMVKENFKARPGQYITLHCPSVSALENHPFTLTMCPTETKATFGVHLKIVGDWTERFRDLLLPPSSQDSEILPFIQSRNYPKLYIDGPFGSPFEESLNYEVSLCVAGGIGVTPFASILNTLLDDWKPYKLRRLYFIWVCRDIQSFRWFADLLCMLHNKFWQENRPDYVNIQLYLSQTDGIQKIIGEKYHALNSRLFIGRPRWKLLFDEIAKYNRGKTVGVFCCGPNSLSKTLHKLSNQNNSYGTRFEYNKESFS

[10] = target: NADPH oxidase 5 (Homo sapiens) (UniProt Q96PH1); assay: NOX5-dependent H2O2 signal modulators, primary screen, NOX inhibitor project, cell-based, HEK293-NOX5, Amplex Red fluorescence (AID 1161); conditions: HEK293-NOX5, ionomycin, 45 min, higher = more signal
NADPH oxidase 5 (Homo sapiens), sequence (Q96PH1 whole entry, looked up): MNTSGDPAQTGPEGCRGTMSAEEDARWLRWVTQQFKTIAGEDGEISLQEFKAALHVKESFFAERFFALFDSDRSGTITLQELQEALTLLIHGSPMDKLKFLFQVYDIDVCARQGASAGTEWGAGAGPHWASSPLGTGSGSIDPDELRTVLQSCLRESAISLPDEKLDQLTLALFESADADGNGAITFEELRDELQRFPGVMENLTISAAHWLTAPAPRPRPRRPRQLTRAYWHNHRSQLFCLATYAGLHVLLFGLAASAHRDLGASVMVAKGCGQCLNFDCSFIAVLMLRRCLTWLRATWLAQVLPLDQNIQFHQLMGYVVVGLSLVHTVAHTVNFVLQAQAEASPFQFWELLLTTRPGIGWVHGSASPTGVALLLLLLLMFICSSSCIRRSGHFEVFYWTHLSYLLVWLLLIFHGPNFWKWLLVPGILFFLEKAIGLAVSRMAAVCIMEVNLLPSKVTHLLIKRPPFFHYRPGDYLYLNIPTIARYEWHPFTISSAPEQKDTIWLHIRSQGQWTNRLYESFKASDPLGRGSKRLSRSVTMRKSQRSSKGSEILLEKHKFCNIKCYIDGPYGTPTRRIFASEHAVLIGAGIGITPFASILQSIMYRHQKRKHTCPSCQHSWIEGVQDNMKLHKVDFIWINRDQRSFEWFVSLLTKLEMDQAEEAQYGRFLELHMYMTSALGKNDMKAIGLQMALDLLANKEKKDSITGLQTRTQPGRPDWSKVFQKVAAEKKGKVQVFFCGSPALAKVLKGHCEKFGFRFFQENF

[11] = A549 cell viability effects, profiling panel, calcein-AM fluorescence, 48 h, basal (AID 1162); conditions: higher = more signal; further: test concentration not given here
[12] = adipocyte viability effects, profiling panel, cell-based, 3T3-L1 adipocytes, calcein-AM fluorescence, 48 h, basal (AID 1163); conditions: 3T3-L1 adipocytes viability, higher = more signal; further: test concentration not given here
[13] = HepG2 cell viability effects, profiling panel, calcein-AM fluorescence, 48 h, basal (AID 1164); conditions: higher = more signal; further: test concentration not given here
[14] = MM1S cell viability effects, profiling panel, calcein-AM fluorescence, 48 h, basal (AID 1165); conditions: higher = more signal;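 further: viability of MM1S multiple myeloma cells under basal unstimulated conditions; test concentration not given here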
[15] = basal RPMI8226 viability, no added stimulus, profiling panel, cell-based, calcein-AM fluorescence, 48 h, PK04 Diversity Set (AID 1166); conditions: RPMI8226 myeloma viability, higher = more signal;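 further: cells grown under basal conditions without added stimulus; test concentration not given here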
[16] = basal HepG2 mitochondrial membrane potential changes, profiling panel, cell-based, JC-1 fluorescence, 24 h, 100 nL compound (AID 1167); conditions: higher = more signal; further: test concentration not given here
[17] = basal 3T3-L1 adipocyte mitochondrial potential changes, profiling panel, cell-based, JC-1 fluorescence, 3T3-L1 adipocytes, 24 h, 100 nL compound (AID 1168); conditions: JC-1 mitochondrial fluorescence, higher = more signal, called active from +8 up or from −8 down; further: test concentration not given here
[18] = basal RPMI8226 mitochondrial membrane potential changes, profiling panel, cell-based, JC-1 fluorescence, 24 h, 100 nL compound (AID 1169); conditions: RPMI8226 myeloma, JC-1 mitochondrial potential fluorescence, higher = more signal; further: test concentration not given here
[19] = basal MM1S mitochondrial membrane potential changes, profiling panel, cell-based, JC-1 fluorescence, 24 h, 100 nL compound (AID 1170); conditions: higher = more signal; further: test concentration not given here
[20] = A549 lung cancer cell viability effects, profiling panel, resazurin fluorescence, 24 h, PK04 Diversity Set (AID 1171); conditions: higher = more signal, called active from +8 up or from −8 down; further: test concentration not given here

O=c1cccc(-c2ccccc2C(F)(F)F)o1
z-score [1]: -0.934 (inactive) | composite z-score [2]: 0.69 | z-score [3]: 0.168 (inactive) | z-score [4]: 0.761 (inactive) | z-score [5]: -0.627 (inactive) | z-score [6]: 0.341 (inactive) | z-score [7]: -0.67 | z-score [8]: 0.409 (inactive) | z-score [9]: 0.0518 (inactive) | z-score [10]: -0.982 | z-score [11]: -0.976 | z-score [12]: -0.0994 | z-score [13]: 0.21 | z-score [14]: 0.634 | z-score [15]: -0.475 | z-score [16]: -0.72 | z-score [17]: 0.254 (inactive) | z-score [18]: 0.835 | z-score [19]: -1.3 | z-score [20]: -0.262 (inactive)

O=C1c2ccccc2[C@](Cc2ccccc2I)(C(=O)O)[C@H](c2ccc(CO)cc2)N1Cc1ccccc1
z-score [1]: 0.848 (inactive) | composite z-score [2]: 0.223 | z-score [3]: 4.42 (inactive) | z-score [4]: -0.579 (inactive) | z-score [5]: -0.144 (inactive) | z-score [6]: -0.656 (inactive) | z-score [7]: 1.25 | z-score [8]: 0.516 (inactive) | z-score [9]: 0.148 (inactive) | z-score [10]: 1.71 | z-score [11]: 1.48 | z-score [12]: 0.431 | z-score [13]: 1.04 | z-score [14]: 0.295 | z-score [15]: -1.66 | z-score [16]: 0.275 | z-score [17]: 0.0449 (inactive) | z-score [18]: -0.601 | z-score [19]: -0.349 | z-score [20]: -1.45 (inactive)

COc1ccc([Si](C)(C)[C@H]2[C@H](CC(=O)N3Cc4ccccc4C[C@H]3CO)O[C@@]3(C(=O)N(Cc4cccc(N5C(=O)c6cccc7cccc5c67)c4)c4ccccc43)[C@@H]2C)cc1
z-score [1]: -0.437 (inactive) | composite z-score [2]: -0.362 | z-score [3]: 5.25 (inactive) | z-score [4]: 0.572 (inactive) | z-score [5]: 1 (inactive) | z-score [6]: 0.793 (inactive) | z-score [7]: -0.112 | z-score [8]: -1.79 (inactive) | z-score [9]: -0.0145 (inactive) | z-score [10]: -0.799 | z-score [11]: 0.653 | z-score [12]: 0.986 | z-score [13]: -0.475 | z-score [14]: -2.54 | z-score [15]: -4.12 | z-score [16]: 0.813 | z-score [17]: 0.611 (inactive) | z-score [18]: -1.19 | z-score [19]: -1.72 | z-score [20]: -1.02 (inactive)

CN(C)CCCNC(=O)[C@@H]1c2ccccc2C(=O)N(C2Cc3ccccc3C2)[C@H]1c1ccc(CO)cc1
z-score [1]: 0.776 (inactive) | composite z-score [2]: -0.765 | z-score [3]: 3.98 (inactive) | z-score [4]: 0.517 (inactive) | z-score [5]: 1.79 (inactive) | z-score [6]: 0.281 (inactive) | z-score [7]: -0.421 | z-score [8]: 0.498 (inactive) | z-score [9]: 1.25 (inactive) | z-score [10]: 0.545 | z-score [11]: 1.61 | z-score [12]: 0.121 | z-score [13]: 1.99 | z-score [14]: -0.233 | z-score [15]: -1.28 | z-score [16]: 3.81 | z-score [17]: 0.571 (inactive) | z-score [18]: -0.066 | z-score [19]: -0.311 | z-score [20]: 0.267 (inactive)

CC(=O)c1ccc(C(O)C2C=CC3C(=O)N(C)C(=O)C3N2NC(=O)OC(C)(C)C)cc1 (stereo not given)
z-score [1]: -1.33 (inactive) | composite z-score [2]: 0.186 | z-score [3]: 1.24 (inactive) | z-score [4]: 0.957 (inactive) | z-score [5]: 0.0395 (inactive) | z-score [6]: 0.95 (inactive) | z-score [7]: -1.51 | z-score [8]: -0.455 (inactive) | z-score [9]: -1.57 (inactive) | z-score [10]: -1.01 | z-score [11]: -1.02 | z-score [12]: -0.701 | z-score [13]: -0.831 | z-score [14]: -0.682 | z-score [15]: -0.193 | z-score [16]: -1.29 | z-score [17]: -0.82 (inactive) | z-score [18]: -0.539 | z-score [19]: 0.485 | z-score [20]: -0.659 (inactive)

C=C(CCCC)/C(=C/C[C@H](OC(C)=O)c1cccc(OCCO)c1)c1cc(C(=O)OC)ccc1OC
z-score [1]: 1.19 (inactive) | composite z-score [2]: -0.007 | z-score [3]: 21 (active) | z-score [4]: 3.75 (inactive) | z-score [5]: 2.43 (inactive) | z-score [6]: 1.21 (inactive) | z-score [7]: -0.377 | z-score [8]: 1.39 (inactive) | z-score [9]: 1.02 (inactive) | z-score [10]: -0.963 | z-score [11]: 2.28 | z-score [12]: 0.477 | z-score [13]: 0.651 | z-score [14]: -0.965 | z-score [15]: -2.14 | z-score [16]: 2.19 | z-score [17]: 0.18 (inactive) | z-score [18]: -0.111 | z-score [19]: 0.309 | z-score [20]: 2.7 (inactive)

C=CCN1C(=O)[C@]2(O[C@H](CCO)[C@@H]([Si](C)(C)c3ccc(OC)cc3)[C@@H]2C)c2ccccc21
z-score [1]: -1.95 (inactive) | composite z-score [2]: -0.33 | z-score [3]: 11.9 (active) | z-score [4]: 2.43 (inactive) | z-score [5]: -2.63 (inactive) | z-score [6]: 1.19 (inactive) | z-score [7]: -0.613 | z-score [8]: -0.536 (inactive) | z-score [9]: -0.0158 (inactive) | z-score [10]: -1.23 | z-score [11]: -3.94 | z-score [12]: -0.448 | z-score [13]: -4.62 | z-score [14]: -2.7 | z-score [15]: -4.37 | z-score [16]: -3.42 | z-score [17]: -0.0442 (inactive) | z-score [18]: -1.18 | z-score [19]: -2.21 | z-score [20]: -1.83 (inactive)

O=C1OCCC=C[C@H]2OC34C=CCN(CCN5CCOCC5)C(=O)[C@H]3N(CCCO)C(=O)[C@@H]4C12 (stereo not given in full)
z-score [1]: 0.274 (inactive) | composite z-score [2]: -0.0464 | z-score [3]: 0.377 (inactive) | z-score [4]: -1.35 (inactive) | z-score [5]: 0.901 (inactive) | z-score [6]: -1.73 (inactive) | z-score [7]: 0.41 | z-score [8]: -0.433 (inactive) | z-score [9]: -1.97 (inactive) | z-score [10]: -0.183 | z-score [11]: 0.531 | z-score [12]: 0.473 | z-score [13]: 0.127 | z-score [14]: -0.0305 | z-score [15]: -0.0605 | z-score [16]: -0.338 | z-score [17]: 1.33 (inactive) | z-score [18]: 0.398 | z-score [19]: -0.139 | z-score [20]: -0.784 (inactive)

[N-]=[N+]=NCc1ccccc1[C@@H]1OC(c2ccc(OCCCO)cc2)=N[C@]1(Cc1ccccc1)C(=O)NCc1ccccc1
z-score [1]: 0.251 (inactive) | composite z-score [2]: 0.219 | z-score [3]: 18.4 (active) | z-score [4]: 4.26 (inactive) | z-score [5]: 1.52 (inactive) | z-score [6]: 0.983 (inactive) | z-score [7]: 0.0369 | z-score [8]: -3.27 (inactive) | z-score [9]: 1.15 (inactive) | z-score [10]: 0.85 | z-score [11]: 0.53 | z-score [12]: 0.592 | z-score [13]: 0.293 | z-score [14]: -0.856 | z-score [15]: -0.0369 | z-score [16]: 0.152 | z-score [17]: 0.594 (inactive) | z-score [18]: -0.994 | z-score [19]: -0.921 | z-score [20]: 0.267 (inactive)

Source: PubChem BioAssay
